# Measurements from PubChem BioAssay (NCATS).
# Records with an inconclusive call do not appear. Calls of active or inactive are those of the source. Calls come from the whole dose curve; as a rule, active = well fitted curve in the direction sought with a large enough effect; inconclusive = small, poorly fitted or top-dose-only effect, or another doubt; inactive = no such curve, though single readings can be large; an effect the other way counts as inactive or inconclusive.
# Key:
# [1] = Quantitative High-Throughput drug screen in 47 multiple myeloma cell lines against the NCATS MIPE library collection: Karpas620_DSMZ cell viability assay (AID 1918959); note: nearly all actives have a fitted effect of over 30% in size; note: potency is the fitted concentration of half-maximal effect
# Outline: (§1)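 Viability readout: CellTiter-Glo luminescence following 5 min room-temperature incubation with reagent. Prior exposure: 48 h, 37C, humidified 5% CO2, 500 cells per well.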
# [2] = Quantitative High-Throughput drug screen in 47 multiple myeloma cell lines against the NCATS MIPE library collection: KMM1_JCRB cell viability assay (AID 1918960); note: nearly all actives have a fitted effect of over 30% in size; note: potency is the fitted concentration of half-maximal effect
# Outline: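 Myeloma cells, 500 per well, were exposed to MIPE 4.0 drugs by pin transfer for 48 h at 37 °C, 5% CO2. Viability was read as ATP luminescence with CellTiter-Glo, normalised to DMSO-only (100%) and medium-only (0%) wells.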
# [3] = Quantitative High-Throughput drug screen in 47 multiple myeloma cell lines against the NCATS MIPE library collection: Karpas417_ECACC cell viability assay (AID 1918961); conditions: Karpas417 myeloma viability, CellTiter-Glo ATP luminescence, 48 h; viability (% of DMSO): at 45.8 µM (top of the series)
# Outline: (§2)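 Approved and investigational drugs from MIPE 4.0 were added by pin tool to 500 cells per well. After 48 hours at 37C, ATP-based CellTiter-Glo luminescence indicated remaining viability.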
# [4] = Quantitative High-Throughput drug screen in 47 multiple myeloma cell lines against the NCATS MIPE library collection: JIM3_ECACC cell viability assay (AID 1918963; note: nearly all actives have a fitted effect of over 35% in size; note: potency is the fitted concentration of half-maximal effect)
# Outline: as §1
# [5] = Quantitative High-Throughput drug screen in 47 multiple myeloma cell lines against the NCATS MIPE library collection: JIM1_ECACC cell viability assay (AID 1918964; note: potency is the fitted concentration of half-maximal effect)
# Outline: (§3)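 Myeloma cells (500 per well) were exposed to MIPE 4.0 compounds by pin transfer and incubated 48 hours at 37C, 5% CO2. Viability was read as ATP by CellTiter-Glo luminescence, normalised to DMSO (100%) and media-only (0%) wells.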
# [6] = Quantitative High-Throughput drug screen in 47 multiple myeloma cell lines against the NCATS MIPE library collection: INA6_PLB cell viability assay (AID 1918965; note: nearly all actives have a fitted effect of over 55% in size; note: potency is the fitted concentration of half-maximal effect)
# Outline: as §2
# [7] = Quantitative High-Throughput drug screen in 47 multiple myeloma cell lines against the NCATS MIPE library collection: JJN3_DSMZ cell viability assay (AID 1918966; note: nearly all actives have a fitted effect of over 50% in size; note: potency is the fitted concentration of half-maximal effect)
# Outline: as §3
# [8] = Quantitative High-Throughput drug screen in 47 multiple myeloma cell lines against the NCATS MIPE library collection: H1112_PLB cell viability assay (AID 1918967; note: nearly all actives have a fitted effect of over 30% in size; note: potency is the fitted concentration of half-maximal effect)
# Outline: as §3
# [9] = Quantitative High-Throughput drug screen in 47 multiple myeloma cell lines against the NCATS MIPE library collection: Karpas25_ECACC cell viability assay (AID 1918968; note: nearly all actives have a fitted effect of over 35% in size; note: potency is the fitted concentration of half-maximal effect)
# Outline: as §3
# [10] = Quantitative High-Throughput drug screen in 47 multiple myeloma cell lines against the NCATS MIPE library collection: KMS12PE_JCRB cell viability assay (AID 1918972); note: nearly all actives have a fitted effect of over 30% in size; note: potency is the fitted concentration of half-maximal effect
# Outline: as §2
# [11] = Quantitative High-Throughput drug screen in 47 multiple myeloma cell lines against the NCATS MIPE library collection: KMS20_JCRB cell viability assay (AID 1918973); note: nearly all actives have a fitted effect of over 45% in size; note: potency is the fitted concentration of half-maximal effect
# Outline: as §3
# [12] = Quantitative High-Throughput drug screen in 47 multiple myeloma cell lines against the NCATS MIPE library collection: MOLP8_DSMZ cell viability assay (AID 1918977); note: nearly all actives have a fitted effect of over 45% in size; note: potency is the fitted concentration of half-maximal effect
# Outline: (§4)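 MIPE 4.0 approved/investigational drugs; 500 cells/well; 48 h 37 °C humidified 5% CO2; CTG luminescence readout; DMSO = 100%, media = 0% viability.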
# [13] = Quantitative High-Throughput drug screen in 47 multiple myeloma cell lines against the NCATS MIPE library collection: KMS27_JCRB cell viability assay (AID 1918970); conditions: KMS27 myeloma cells, CellTiter-Glo ATP viability, 48 h; viability (% of DMSO): at 45.8 µM (top of the series); note: nearly all actives have a fitted effect of over 30% in size; note: potency is the fitted concentration of half-maximal effect
# Outline: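 Luminescent ATP read-out (CellTiter-Glo, 5 min at room temperature) after 48 h compound exposure of 500 KMS27_JCRB cells per well; DMSO wells define full viability and media-only wells zero.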
# [14] = Quantitative High-Throughput drug screen in 47 multiple myeloma cell lines against the NCATS MIPE library collection: KMS12BM_JCRB cell viability assay (AID 1918971); note: nearly all actives have a fitted effect of over 35% in size; note: potency is the fitted concentration of half-maximal effect
# Outline: as §1
# [15] = Quantitative High-Throughput drug screen in 47 multiple myeloma cell lines against the NCATS MIPE library collection: KMS26_JCRB cell viability assay (AID 1918975); note: nearly all actives have a fitted effect of over 45% in size; note: potency is the fitted concentration of half-maximal effect
# Outline: as §1
# [16] = Quantitative High-Throughput drug screen in 47 multiple myeloma cell lines against the NCATS MIPE library collection: NCIH929_DSMZ cell viability assay (AID 1918978); note: nearly all actives have a fitted effect of over 35% in size; note: potency is the fitted concentration of half-maximal effect
# Outline: as §4
# [17] = Quantitative High-Throughput drug screen in 47 multiple myeloma cell lines against the NCATS MIPE library collection: MMM1_PLB cell viability assay (AID 1918976)
# Outline: as §4
# [18] = Quantitative High-Throughput drug screen in 47 multiple myeloma cell lines against the NCATS MIPE library collection: KHM11_PLB cell viability assay (AID 1918962); note: nearly all actives have a fitted effect of over 35% in size; note: potency is the fitted concentration of half-maximal effect
# Outline: as §1
# [19] = Quantitative High-Throughput drug screen in 47 multiple myeloma cell lines against the NCATS MIPE library collection: KMS21BM_JCRB cell viability assay (AID 1918974); conditions: ATP luminescence, 48 h; viability: at 45.8 µM (top of the series)
# Outline: as §3
Compound,Potency [1],Potency [2],viability (% of DMSO) [3],Potency [4],Potency [5],Potency [6],Potency [7],Potency [8],Potency [9],Potency [10],Potency [11],Potency [12],Potency [13],Potency [14],Potency [15],Potency [16],Potency [17],Potency [3],Potency [18],Potency [19]
O=c1[nH]c(=O)n([C@H]2C[C@@H](O)[C@@H](CO)O2)cc1C=CBr,inactive,inactive,90.1% (active),inactive,inactive,inactive,inactive,inactive,inactive,inactive,inactive,inactive,,,,,,,,
CCCCCCCCCCCCc1ccc(S(=O)(=O)Nc2nncs2)cc1,inactive,inactive,,inactive,,inactive,,inactive,inactive,,,,inactive,inactive,inactive,inactive,,,,
COc1cc(OC)c(NC(=O)Nc2cc(C)on2)cc1Cl,inactive,inactive,,,,inactive,,inactive,14800 nM (active),inactive,,,,,inactive,inactive,,,,
CCN(CC)CCCCNc1ncc2c(n1)N(C)C(=O)N(c1c(Cl)c(OC)cc(OC)c1Cl)C2,inactive,inactive,,,inactive,11800 nM (active),,16600 nM (active),16600 nM (active),inactive,,,,,,inactive,9350 nM (active),,,
CCc1c(O)cc(O)c(C(=O)c2ccc(OCCN3CCOCC3)c(OC)c2)c1CC(=O)N(CCOC)CCOC,,935 nM (active),,833 nM (active),,,935 nM (active),14800 nM (active),526 nM (active),,526 nM (active),662 nM (active),,1050 nM (active),833 nM (active),1050 nM (active),1480 nM (active),inactive,,
O=C(O)[C@H](CC(=O)N1C[C@@H]2CCCC[C@H]2C1)Cc1ccccc1,inactive,,,inactive,,,inactive,inactive,,,inactive,,,,inactive,inactive,,,inactive,
C[C@](Cc1c[nH]c2ccccc12)(NC(=O)OC1C2CC3CC(C2)CC1C3)C(=O)NC[C@H](NC(=O)CCC(=O)O)c1ccccc1 (stereo not given in full),,,,inactive,inactive,,inactive,,,,,inactive,,inactive,inactive,,,,,inactive
CC(C)NC[C@@H](C(=O)N1CCN(c2ncnc3c2[C@H](C)C[C@H]3O)CC1)c1ccc(Cl)cc1,4180 nM (active),,,1660 nM (active),,,6620 nM (active),3720 nM (active),469 nM (active),469 nM (active),743 nM (active),296 nM (active),,6620 nM (active),1320 nM (active),105 nM (active),26.4 nM (active),,14800 nM (active),
COC1=C2C[C@@H](C)C[C@H](OC)[C@@H](O)[C@@H](C)C=C(C)[C@H](OC(N)=O)[C@@H](OC)C=CC=C(C)C(=O)NC(=CC1=O)C2=O,,,,209 nM (active),7430 nM (active),148 nM (active),66.2 nM (active),1870 nM (active),118 nM (active),,41.8 nM (active),41.8 nM (active),,118 nM (active),52.6 nM (active),118 nM (active),1050 nM (active),,132 nM (active),
COc1ccc(S(=O)(=O)Nc2cccnc2Nc2ccc(O)cc2)cc1,,,,52.6 nM (active),,,1320 nM (active),105 nM (active),235 nM (active),,,1180 nM (active),,74.3 nM (active),2640 nM (active),1180 nM (active),1480 nM (active),,,
Cc1nc(NC(=O)N2CCC[C@@H]2C(N)=O)sc1-c1ccnc(C(C)(C)C(F)(F)F)c1,,,,,,14800 nM (active),6620 nM (active),,5260 nM (active),,1480 nM (active),,,10500 nM (active),4180 nM (active),148 nM (active),590 nM (active),,,inactive
Cc1ccccc1C(=O)Nc1ccc(C(=O)N2CCCC(O)c3cc(Cl)ccc32)c(C)c1 (stereo not given),inactive,,,inactive,,,13200 nM (active),inactive,14800 nM (active),,,inactive,,inactive,,,,,,
CC(=O)N[C@H]1[C@@H]([C@H](O)[C@H](O)CO)OC(C(=O)O)=C[C@@H]1N=C(N)N,inactive,,,inactive,,inactive,,inactive,inactive,,,,,inactive,inactive,inactive,,,inactive,
COc1ccc(C[C@@H](C)[C@@H](C)Cc2ccc(OC)c(OC)c2)cc1OC,,235 nM (active),,,,662 nM (active),833 nM (active),296 nM (active),662 nM (active),372 nM (active),2350 nM (active),2960 nM (active),166 nM (active),662 nM (active),590 nM (active),1870 nM (active),5900 nM (active),,148 nM (active),
CC1(C)CC(O)CC(C)(C)N1[O],,inactive,,inactive,inactive,inactive,,,inactive,inactive,,,inactive,inactive,inactive,inactive,,,,
